# In ChEMBL document CHEMBL1157539, “Thousands of chemical starting points for antimalarial lead identification” (Nature, 2010):
# System: Plasmodium falciparum
# Assay: GSK_TCMDC: Inhibition of Plasmodium falciparum 3D7 in whole red blood cells, using parasite LDH activity as an index of growth. Test compounds present at 2uM
# Format: functional
row,Compound,Inhibition
1,Cc1ccc(OCC2CCN(c3ncc(C(=O)NCCCN4CCCC4=O)cc3Cl)CC2)cc1,94%
2,c1ccc(Oc2ccc(Nc3ccnc4cc(-c5ccc(CNCCN6CCOCC6)o5)ccc34)cc2)nc1,100%
3,Cc1ccc(Nc2nc(C)cc(Nc3cccc(NS(C)(=O)=O)c3)n2)cc1,96%
4,COc1cccc(CN2CCC(N3CCc4cc(NC(=O)c5cc(C)on5)ccc43)C2)c1OC (configuration not stated),93%
5,COc1ccc(CCNCCCCCNCCCc2ccc(Cl)cc2)cc1OC.Cl,100%
6,CNC(=O)c1cnc(Nc2ccc(N3CCN(C)CC3)c(C)c2)nc1NC.Cl,97%
7,COc1ccc2nccc([C@@H](O)CN3CCC(NCc4nc5ccccc5s4)CC3)c2c1.O=C(O)C(=O)O,93%
8,O=S(=O)(Nc1cccc(CCN2CCC(N3CCCCC3)CC2)c1)c1ccc(-c2ccccc2)cc1,100%
9,COc1ccc2ncc(C#N)c(CCN3CCC(NCc4ccc5c(n4)NC(=O)CS5)CC3)c2n1.Cl,89%
10,O=c1c2c([nH]c3cc(Cl)ccc13)CCCC2,96%
11,CC(C)CCNCc1ccc(OCc2ccccc2COc2ccc(CNCCC(C)C)cc2I)c(I)c1.Cl,100%
12,O=C(O)C(F)(F)F.c1ccc(CNCc2ccc(-c3cccc(-c4nc5ccccc5[nH]4)c3)cc2)cc1,100%
13,N#Cc1cccc(CNC(=O)c2cccc(Nc3ccnc4ccc(F)cc34)c2)c1.O=C(O)C(F)(F)F,87%
14,FC(F)(F)c1cccc(N=C(S)NN=Cc2ccccn2)c1,100%
15,O=C(Nc1cccc(F)c1)NC1CCN(c2ccnc3cc(Cl)ccc23)CC1.O=C(O)C(F)(F)F,96%
16,CN1CCC(NCc2ccc(-c3ccc(S(=O)(=O)NCc4ccccc4)c(F)c3)cc2)CC1.O=C(O)C(F)(F)F,99%
17,CN1CCN(CCc2ccc(N/C=C3\C(=O)Nc4ccc5ncccc5c43)cc2)CC1.Cl,100%
18,CCNc1cc(C(=O)N[C@@H](Cc2ccccc2)[C@H](O)CNCCC(C)c2ccccc2)cc(N2CCCC2=O)c1.O=C(O)C(F)(F)F (some centres not stated),99%
19,COc1ccc(CN(C)C(=O)CCNS(=O)(=O)c2ccc3c(c2)OCCCO3)cc1F,96%

row,Compound,Inhibition
1,O=C(/C=C/c1ccc(C(F)(F)F)cc1)NCCCCCN1CCCN(C(=O)Nc2ccc(Cl)c(C(F)(F)F)c2)CC1,99%
2,O=C(/C=C/c1ccc(Cl)c(Cl)c1)NCCCCN1CCCN(C(=O)Nc2ccc(C(F)(F)F)cc2)CC1,94%
3,O=C(Nc1ccc(OC2CCN(Cc3ccsc3)CC2)c(Cl)c1)c1ccc(F)cc1.O=C(O)C(F)(F)F,98%
4,Cc1[nH]c(C)c(-c2ccc(-c3ccc(C#N)cc3)nc2)c(=O)c1Br,97%
5,O=C(O)C(F)(F)F.c1cc(CN2CCc3ccccc3CC2)cc(-c2c[nH]c3nc(NC4CCCC4)ncc23)c1,99%
6,CC(C)CCN(Cc1cncn1Cc1cccc(C(F)(F)F)c1)C(=O)c1ccccc1C#N,99%
7,CCC(NC(=O)c1ccccc1NC(=O)c1ccc(C)cc1)C(=O)OC (configuration not stated),95%
8,CN(C)c1ccc(-c2csc(C(=O)NCC3CCN(Cc4ccc(C(C)(C)C)cc4)C3)c2)cc1.O=C(O)C(F)(F)F (configuration not stated),97%
9,CCCc1cc(=O)[nH]c(-n2nc(C)cc2NC(=O)CC(c2ccccc2)c2ccccc2)n1,97%
10,COc1c(Br)cc(Br)cc1C(C)=O,95%
11,CCC(C)NS(=O)(=O)c1ccc2nc(Nc3ccc(C)cc3)n([C@H](C)C(C)(C)C)c2c1 (some centres not stated),98%
12,Cl.O=C(Nc1cccc(-c2nn3ncccc3c2-c2ccnc(Nc3cccnc3)n2)c1)c1c(F)cccc1F,96%
13,CCc1nc2ccc(C(=O)OC)nc2n1Cc1ccc2oc(-c3ccccc3N)c(Br)c2c1,93%
14,CN(C)CCC1CCCc2ccc(NC(=O)Nc3ccc(-c4ccncc4)c4ccccc34)cc21.Cl (configuration not stated),89%
15,COc1ccc(NC(=O)C2c3ccccc3C(=O)N(C3CCCC3)C2c2cccs2)cc1 (configuration not stated),93%
16,COc1cc(NCC(O)CNc2cc(Cl)nc3ccccc23)nc2ccccc12 (configuration not stated),99%
17,Nc1nc2c(ncn2OC[C@H]2COP(=O)([O-])CO2)c(=O)[nH]1.[Na+],92%
18,COc1cc(C(C)C)ccc1C1CCN(CCCCNC(=O)c2ccc(NC(=O)c3ccc(Cl)cc3)cc2)CC1.O=C(O)/C=C/C(=O)O,98%
